According to ChEMBL document CHEMBL4513216, “Probing the Open Global Health Chemical Diversity Library for Multistage-Active Starting Points for Next-Generation Antimalarials” (ACS Infect Dis, 2020):
Among all 69,000 compounds or so, about 8,600 (12%) showed an effect of 50% or more. The full list was thinned out, with strong results kept by preference.

Tested on: Plasmodium berghei
Assay: Screen against P. berghei liver stage (PbLuc), transformed with Luciferase, at 10uM
Type: functional, HepG2
Conditions: tested at 10 uM

Row | Structure (SMILES) | INHIBITION [%]
1 | CCSCC(C)NCc1cc(-c2ccco2)on1 (centres undefined) | 13.7
2 | CC(C)c1nccn1C1CCCN(C(=O)CCc2cnn(C)c2)C1 (centres undefined) | 33.3
3 | Cc1ncc2c(c1CNC(=O)C1(c3ccc(F)cc3)CC1)CCNC2 | 61.9
4 | CSCc1noc(CNC(=O)C2CCN(C(C)C)CC2)n1 | 8.51
5 | CNC(=O)c1ccc(C2CN(C(=O)c3scnc3C)CCO2)nc1 (centres undefined) | -5.71
6 | Cc1cccc(C(=O)Nc2ccc(OC3CCN(C)CC3)cc2)c1 | 63.5
7 | Cc1c(Cl)c(C(=O)NN2CCOCC2)nn1C | 55.7
8 | COc1ccc2cc(NC(=O)CCNc3nc(C)cc(C)n3)cnc2c1 | 73
9 | N#Cc1cccc(CN2Cc3nccn3CC(COCC3CC3)C2)c1 (centres undefined) | -102
10 | CCC(C)c1noc(C2CCN(C(=O)Cn3nc(C)cc3C)CC2)n1 (centres undefined) | 40.8
11 | O=C(c1cccs1)N1CC[C@@H]2CN(C3CCOCC3)CCO[C@@H]2C1 | 45.7
12 | CC(C)Cc1cc(-c2cc(-c3ccc[nH]3)nc(N)c2C#N)n[nH]1 | 48.8
13 | CC(=O)NCCC1CCCCN1S(=O)(=O)c1cccc(F)c1 (centres undefined) | -40.5
14 | CCOc1ccc2ccccc2c1CNCC1CCS(=O)(=O)C1 (centres undefined) | 57.3
15 | CCS(=O)(=O)N1C[C@@H]2CN(Cc3cccs3)CCO[C@@H]2C1 | 90.7
16 | N#Cc1ccc(CNCCc2cc(F)cc3c2OCOC3)cc1 | 28.8
17 | CN(C)S(=O)(=O)N1CCN(C(=O)c2cc(-c3ccccc3)[nH]n2)CC1 | 18.5
18 | Cc1cc(C2CCC2)nc(NCC(C)(C)N2CCOCC2)n1 | 9.52
19 | CCNC(=O)C1CCN(Cc2ccc(C(=O)Nc3nnc(C)s3)cc2)C1 (centres undefined) | 57.35
20 | COCC(=O)N1CCc2c(nnn2C)C1COCCN1CCCC1 (centres undefined) | 29
21 | Cc1cnc(-c2cccc(-c3ccn(CCCO)n3)c2)nc1N(C)C | 26.8
22 | CN(C)CCN1C(=O)CO[C@@H]2CN(c3ncc(F)cn3)C[C@H]21 | 17.2
23 | Cc1cc(C2CCCN(CCc3ccc4c(c3)CCO4)C2)n[nH]1 (centres undefined) | 90.2
24 | O=C1NCCCC1NC(=O)C1(c2cccc(Cl)c2)CCC1 (centres undefined) | -2.27
25 | COc1nc2c(cc1C(=O)NC(C)Cc1cnccn1)CCC2 (centres undefined) | -40.5
26 | Cn1nccc1C(=O)N1Cc2cc(Cl)ccc2OC2(CCOCC2)C1 | -0.902

Row | Structure (SMILES) | INHIBITION [%]
27 | CC(C)N(C)Cc1cnc2n1CCN(CCc1ccccc1)C2 | 8.47
28 | COCCn1ccc(=O)c(OCC(=O)Nc2ccc(OC)cc2)c1C | -35.1
29 | COC1COC2(CCN(Cc3ccc4c(c3)OCO4)CC2)C1 (centres undefined) | -39.3
30 | CC(=O)N1CCN(C2CCCCc3ccccc32)CC1 (centres undefined) | -1.16
31 | Cc1cccc(CNC2CCCc3c2cnn3C)c1 (centres undefined) | 25.1
32 | CCc1nnc(C2Cc3ccccc3CN2Cc2cc(C)on2)o1 (centres undefined) | 68.1
33 | CC(C)CNC(=O)C1(Cc2ccccc2-c2cccs2)CCNC1 (centres undefined) | 14.7
34 | CC(Cn1cccn1)NC(=O)N(C)Cc1cnn(C)c1 (centres undefined) | 22.6
35 | CCOc1ccc(C(=O)Nc2ccn(CC)n2)cc1 | -125
36 | CCCn1cc(C(=O)N2CCCC2(C)c2nc(C)cc(C)n2)cn1 (centres undefined) | -3.02
37 | O=C(c1cnccn1)N(CCO)Cc1cc(Br)ccc1F | -7.81
38 | Cc1cc(C(=O)N(CC(F)(F)F)C2CCOCC2)c(C)o1 | 15
39 | COCCN1CCN(Cc2noc(C3CC3)n2)CC1C (centres undefined) | 20.1
40 | Cc1cc(CNc2cncc(C(=O)N(C)C)n2)c2[nH]c(C)c(C)c2c1 | 29.7
41 | COCCO[C@H]1CCN(c2ccc(C)nn2)[C@H]1Cc1cnn(C)c1 | 13.7
42 | COCCNC(=O)[C@@H]1C[C@@H]2CCN(c3ncccn3)C[C@H]2O1 | 4.57
43 | CC(NC(=O)CSCC#N)c1cccc(Cl)c1 (centres undefined) | -29.7
44 | Cc1cnc(C(=O)N2C[C@@H]3CC[C@H]2CN(Cc2cscn2)C3)[nH]1 | 42.1
45 | Cc1cncc(C(=O)N2CCC3(CC2)NC(=O)CC3c2ccccc2)c1 (centres undefined) | -3.88
46 | COc1cccc(CCC(=O)N2CCC[C@@H](N)[C@@H]2c2ccccc2F)c1 | 14.4
47 | Cc1ccc(-c2nc(C(=O)N(C)C3CCN(C)CC3)cs2)c(C)c1 | 27.7
48 | Cc1nc(CN2CC(CO)Oc3ccccc32)sc1C (centres undefined) | -10.3
49 | O=C(c1ccc2nncn2c1)N1CCCC(n2ccnc2)C1 (centres undefined) | 16.9
50 | CC(C)c1cnc(CN2CCCC(c3cc(C(N)=O)[nH]n3)C2)o1 (centres undefined) | -0.113
51 | Cc1csc([C@H]2C[C@@H]3CCN(C(=O)c4ccnnc4)C[C@H]3O2)n1 | 4.61
52 | O=C(Nc1cnccn1)[C@H]1COC[C@H]2CN(c3ncc(F)cn3)C[C@H]21 | 67.4

Row | Structure (SMILES) | INHIBITION [%]
53 | CN(C)C(=O)CN1C(=O)C[C@@H]2[C@@H]1CCN2Cc1cccc(C#N)c1 | 81.2
54 | Fc1ccc(CN2CCC3(CC2)CCN(c2ncccn2)CC3)cc1 | 56.7
55 | c1csc(CN2C[C@H](OCC3CC3)[C@H]3COC[C@H]32)n1 | 12.6
56 | Cc1nc(-c2ccoc2)n(CC(=O)N(C)CC(C)C)c1C | 50
57 | Cc1cc(CN2CC[C@H]3C[C@H](c4nccs4)O[C@@H]3C2)no1 | 25
58 | O=c1n(CCNc2cccc3ccccc23)nc2ccccn12 | 65.2
59 | c1csc(CN2C[C@H]3CCC[C@@]3(COCC3CCOCC3)C2)n1 | 49.7
60 | CCN(Cc1ccoc1)C(=O)NC1CCN(CC=C(C)C)CC1 | 57.2
61 | CN(C)c1cc(C2CCCN(S(=O)(=O)C3CCCC3)C2)ccn1 (centres undefined) | 54.4
62 | Cc1cc(NC(=O)CNC2CCc3ncnn3C2)on1 (centres undefined) | 6.67
63 | COCCN1CC[C@H](OC)[C@@H]1Cc1ccccc1 | 10
64 | O=C(NCC1CCS(=O)(=O)C1)N(Cc1ccccn1)C1CC1 (centres undefined) | 4.1
65 | Cc1csc(CNCC(C)c2nc3ccccc3o2)n1 (centres undefined) | 48.3
66 | CSc1ncccc1C(=O)NCCC(O)c1cccs1 (centres undefined) | 26
67 | Cc1ccc(N2CCCC3(COCCN(c4ncccn4)C3)C2)nn1 (centres undefined) | -37.9
68 | CCCOc1ccc(Cl)cc1CNc1ncnc2oc(C)nc12 | 45.4
69 | CCOc1ccc(NC(=O)c2cc3c([nH]c2=O)CCC3)cc1 | -29.6
70 | O=C(NCCc1csc(-c2ccncc2)n1)C1CC(=O)N(C2CC2)C1 (centres undefined) | 2.66
71 | CC(Cn1cnc2cn(C)nc2c1=O)Oc1cccnc1 (centres undefined) | 52.6
72 | COC(C)(C)CC(C)NCc1cn2ccccc2n1 (centres undefined) | 8.38
73 | O=C(NC[C@H]1C[C@@H]2CN(C(=O)c3ccco3)C[C@@H]2O1)c1ccsc1 | 18.6
74 | COCCN1CCCC(C)(c2cc(O)[nH]n2)C1 (centres undefined) | -3.02
75 | CCn1nc(C)c(CCNC(=O)C2CCCN(CC(N)=O)C2)c1C (centres undefined) | 18.8
76 | Cc1noc(C)c1CN1C[C@@H](OCc2ccccn2)[C@H]2OCCC[C@H]21 | -14.4
77 | CCN(CC1CCOC1)C(=O)c1ccccc1N1CCOCC1 (centres undefined) | 26.8
78 | CO[C@H]1CN(C(=O)OC(C)(C)C)CC1NCc1ccoc1 (some centres undefined) | 66.5

Row | Structure (SMILES) | INHIBITION [%]
79 | CNCc1ccc([C@@H]2CN(C(C)=O)C[C@H]2C(=O)N(C)C)cc1 | 35.55
80 | NC(=O)NCC(=O)N1C[C@@H]2CC[C@H]1CN(Cc1cscn1)C2 | 7.3
81 | O=C(NCc1ccccc1F)N1CCCCC1C1OCCO1 (centres undefined) | -6.88
82 | CC1CCN(C(=O)[C@@H]2C[C@@H]3CCN(CC4CCOCC4)C[C@@H]3O2)CC1 | -24.9
83 | CC(C)C(=O)N1CCC2(COCc3cnc(-c4cccnc4)nc32)C1 (centres undefined) | 17.7
84 | O=S(=O)(NCC1COCCO1)c1ccc(C2CCCCC2)cc1 (centres undefined) | 74.5
85 | Cc1ccc(OCCC(=O)NC2CCc3nc(C)cn3C2)cc1 (centres undefined) | 5.53
86 | COC1COC2(CCN(CC3CC3)CC2)C1 (centres undefined) | 15.8
87 | COc1ccc(CNC[C@H]2COCc3nc4cccnc4n32)cc1 | 6.55
88 | COCCNc1ncc(-c2cccc(OC)c2)c(-c2nccn2C)n1 | 3.48
89 | CCN1CCC(CC(=O)NCc2cc(C)nn2C)CC1 | -6.59
90 | Cc1cccc(C(=O)N(C)Cc2cc(Br)cs2)n1 | 37.1
91 | Cn1c(C2CC2)nc2cc(NC(=O)C3CCOC3)ccc21 (centres undefined) | -5.69
92 | CN(C)C(=O)CN1CCc2ncnc(N(C)C)c2CC1 | 3.17
93 | COc1cccc(CC(C)NC(=O)NC(C)C)c1 (centres undefined) | 30.3
94 | COc1cccc(CNCC2CCN(CC(C)O)CC2)c1OC (centres undefined) | 7.85
95 | CS(=O)(=O)N1CCCC(Cc2cnc(Br)cn2)C1 (centres undefined) | 26.7
96 | COc1ncccc1NC(=O)C1CC(=O)N(Cc2ccccn2)C1 (centres undefined) | -8.69
97 | Cc1ccc(CN2CCC3(CCC(=O)N3CC(=O)N(C)C)CC2)s1 | -29.5
98 | Cc1ncncc1C(=O)N1CCCC(n2ccnc2C)C1 (centres undefined) | -20.1
99 | CCN(C)c1ncnc2c1CCN(C(=O)c1ccoc1C)CC2 | -125
100 | CCNC(=O)[C@@H]1C[C@@H](NC(=O)Cc2ccccn2)CN1CCCSC | 41.8
101 | COc1c(CNC2CCN(c3ccccn3)CC2)c(C(C)C)nn1C | 40.2
102 | COc1cccnc1NC(=O)COc1c(C)cccc1C | 36.5
103 | Cc1cc2c(=O)n(CCSc3ncn[nH]3)cnc2s1 | 29.4
104 | O=C(c1ccc(F)cc1)N(CCCO)S(=O)(=O)c1cccs1 | 67.4
